Compound activity deposited in PubChem BioAssay by National Center for Advancing Translational Sciences (NCATS).
This is a sample that favours compounds with a hit; in the whole collection about 1.2% have one here.
Pin1 inhibitor – qHTS Assay to Find Inhibitors of Pin1; Peptidyl-prolyl cis-trans isomerase NIMA-interacting 1 (Homo sapiens), Q13526; Potency, µM (series often up to 115 µM), inactives show at the top dose activity, negative = inhibition, usual class: inhibitors; Pin1 FP peptide displacement, HiFluor488, 10 min; hit rate 0.009% among 390,000; active = well fitted inhibition curve with a large enough effect in the polarisation, with a control signal flat, not every such curve was filed as active; inconclusive = small, poorly fitted or top-dose-only effect, or effect the other way, or a change in a side signal; inactive = no such curve, though single readings can be large or run the other way; the % refers to the polarisation; note: potency is the fitted concentration of half-maximal effect
RGS4 inhibitor – Inhibitors of Regulator of G Protein Signaling (RGS) 4: qHTS; Regulator of G-protein signaling 4 (Homo sapiens), P49798; hit rate 0.039% among 390,000; Transcreener GDP fluorescence polarization, RGS4-accelerated GTP hydrolysis; Potency, µM (highest dose often 114 µM), for the others: top-dose activity change, negative = inhibition, actives largely listed as inhibitors; note: potency is the fitted concentration of half-maximal effect; nearly all actives have a fitted effect of over 75% in size
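MLSMR compounds (23 nl, pin-transferred) preincubated 10 min at room temperature with a 500nM (2x) first reagent, then RGS4 at 900nM (2x) plus Transcreener GDP mix added; fluorescence polarization (620/688 nm) read before and after 90 min at 30 °C.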
Tb PGK inh – qHTS Assay to Find Inhibitors of Phosphoglycerate Kinase | hit rate 0.043% among 380,000 | Potency, µM (series often up to 57.5 µM), for inactives: top-dose activity change, negative = inhibition, most hits filed as inhibitors | PGK/GAPDH coupled, Kinase-Glo luminescence, 60 min | Phosphoglycerate kinase, glycosomal (Trypanosoma brucei brucei), P07378 | AID 602233, 2012; note: potency is the fitted concentration of half-maximal effect; nearly all actives have a fitted effect of over 60% in size
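Recombinant glycosomal PGK reaction used 1,3-bisphosphoglycerate generated in-well by GAPDH (100nM final) in 100mM TEA pH 7.6, 5mM MgCl2, 0.01% Tween-20. After 60 minutes at room temperature, ATP was read by Kinase-Glo Plus luminescence end-point.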
KAT2A inh – qHTS Assay for Inhibitors of GCN5L2. Histone acetyltransferase KAT2A (Homo sapiens), Q92830. GCN5L2 HAT assay, ThioGlo1 CoA-SH fluorescence. Potency, µM (highest dose often 58.9 µM), inactives show at the highest dose activity change, negative = inhibition, usual class: inhibitors. hit rate 0.21% among 390,000. AID 504327, 2011; note: potency is the fitted concentration of half-maximal effect
Target sequence (Q92830 whole entry, looked up): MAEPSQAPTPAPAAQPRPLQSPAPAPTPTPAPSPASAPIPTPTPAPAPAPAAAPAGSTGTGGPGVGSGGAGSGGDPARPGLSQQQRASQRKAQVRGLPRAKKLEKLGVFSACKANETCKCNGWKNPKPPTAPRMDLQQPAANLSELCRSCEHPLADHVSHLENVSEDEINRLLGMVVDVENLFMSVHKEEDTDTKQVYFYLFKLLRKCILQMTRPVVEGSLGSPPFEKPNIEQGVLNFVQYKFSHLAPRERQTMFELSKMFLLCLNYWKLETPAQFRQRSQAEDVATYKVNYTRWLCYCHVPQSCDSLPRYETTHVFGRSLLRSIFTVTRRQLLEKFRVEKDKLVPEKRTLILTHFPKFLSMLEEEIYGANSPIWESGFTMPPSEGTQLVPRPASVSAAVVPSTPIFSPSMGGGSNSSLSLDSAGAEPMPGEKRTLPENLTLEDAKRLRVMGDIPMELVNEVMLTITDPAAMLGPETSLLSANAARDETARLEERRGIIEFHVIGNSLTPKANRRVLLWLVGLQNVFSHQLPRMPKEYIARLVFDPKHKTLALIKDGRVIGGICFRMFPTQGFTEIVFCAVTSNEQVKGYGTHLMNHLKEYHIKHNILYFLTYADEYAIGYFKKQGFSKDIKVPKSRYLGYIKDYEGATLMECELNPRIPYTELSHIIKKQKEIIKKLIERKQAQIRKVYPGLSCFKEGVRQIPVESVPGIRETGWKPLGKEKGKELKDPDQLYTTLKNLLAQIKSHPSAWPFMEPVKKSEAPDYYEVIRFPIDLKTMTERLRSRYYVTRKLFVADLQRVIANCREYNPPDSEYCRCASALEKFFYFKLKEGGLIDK
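GCN5L2 (20nM final) in 50mM HEPES, 0.1mM EDTA pH 7.5, 0.01% Tween-20 was preincubated 15 min at room temperature with compound, then given ThioGlo1 (50uM), H3(1-25) peptide (75uM) and acetyl-CoA (70uM); CoA-thiol fluorescence (Ex340/Em540) was read at 0 and 20 min.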
KCNH2 WT inh – qHTS for Inhibitors of KCHN2 3.1: Wildtype qHTS | Voltage-gated inwardly rectifying potassium channel KCNH2 (Homo sapiens), Q12809 | U2OS, BacMam KCNH2, thallium flux FluxOr; active compounds read low | activity change, % at 1.84 µM | hit rate 0.37% among 340,000;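 active = maximum activity change below -70%; inconclusive = maximum activity change between -70% and -50%; inactive = maximum activity change above -50%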
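U2OS cells transduced with wild-type KCNH2 virus are loaded with FluxOr dye for 45 min, and thallium flux is measured in kinetic reads before and after stimulation buffer. Rate constants are normalized to DMSO controls.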
KCNH2 3.1 inh – qHTS for Inhibitors of KCHN2 3.1: Mutant qHTS. Potassium voltage-gated channel subfamily H member 2, brain isoform KCNH2 3.1 (human). U2OS KCNH2 3.1, thallium flux FluxOr; active compounds read low. activity change, % (tested at about 1.8 µM). hit rate 0.95% among 340,000;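 active = maximum activity change below -70%; inconclusive = maximum activity change from -70% to -50%; inactive = maximum activity change above -50%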;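 note: thallium influx rate constant from kinetic fluorescence after stimulation buffer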
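Channel expression came from 3.1 mutant virus (1.77 x 10^8 /mL) applied to suspended U2OS cells for 4 h. Flux was tracked with FluxOr dye plus Red40 quencher, and kinetic rate constants normalized to controls.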
An asterisk follows results filed as active; i = inactive; ? = inconclusive; . = not tested or not shown; [ ] = remark or other dose. Unless noted, calls come from the whole dose curve; as a rule, active = well fitted curve in the direction sought with a large enough effect; inconclusive = small, poorly fitted or top-dose-only effect, or another doubt; inactive = no such curve, though single readings can be large; an effect the other way counts as inactive or inconclusive. % is set by controls: 0 for no effect and ±100 for the full control effect.

SMILES	Pin1 inhibitor	RGS4 inhibitor	Tb PGK inh	KAT2A inh	KCNH2 WT inh	KCNH2 3.1 inh
COc1c(OC(C)=O)ccc(/C=C/c2ccc3cccc(OC)c3n2)c1[N+](=O)[O-]	?	32%	-2%	-1%	-11	-8
OC[C@@H]1O[C@H](OC2[C@@H](O)[C@@H](O)[C@@H](O)O[C@@H]2CO)[C@H](O)[C@@H](O)[C@@H]1OC1O[C@H](CO)[C@@H](O)[C@H](O)[C@@H]1O (some centres not stated)	.	.	.	6%	.	.
CCN(CC)S(=O)(=O)c1cccc(C(=O)Nc2cc(C)cc(C)c2)c1	?	-4%[11.4 µM]	-5%	-30%	7	-1
CCCC(=O)N1CCN(c2ccc(NC(=O)c3cccs3)cc2Cl)CC1	7%	29%	-10%	0%	-6	7
COc1ccc(-c2nc3n(n2)C(c2ccccc2OC)C(C(=O)Nc2cccnc2)=C(C)N3)cc1 (configuration not stated)	0%	-24%	-6%	-11%	.	.
c1ccc(CCCCN2C(Nc3ccccc3)=NC[C@@H]2Cc2ccccc2)cc1	-16%	14%	0%	-5%	-36	-104*
COc1cccc(CN2CCC(n3nccc3NC(=O)CCCc3ccccc3)CC2)c1O	-1%	1%	-4%	?	-5	-40
CCOc1ccc(NCC(=O)c2ccc(C)cc2)cc1	1%	-3%	1%	-6%	10	14
CCCCn1c(N)c(N(CC)C(=O)CCNC(=O)NC23CC4CC(CC(C4)C2)C3)c(=O)[nH]c1=O	1%	-19%	-3%	-5%	-3	-71*
CC1(C)Cc2c(C#N)c(SCCO)nc(N3CCOCC3)c2CO1	0%	-7%	-4%	-8%	-4	1
COc1cc(OC)c(OC)cc1CN1CCCC(C(=O)c2sccc2C)C1 (configuration not stated)	0%	8%	1%	-2%	61	-16
COc1cc(OC)cc(C(=O)Nc2ccc(-c3nc4ccccc4o3)cc2)c1	20%	4%[11.4 µM]	14%	-6%	-44	-112*
CC(=O)Nc1cccc(NC(=O)c2cc3c(=O)n4cccc(C)c4nc3n2C)c1	4%	21%	7%	-7%	.	.
CCN1CCN(C(c2ccc(OC)cc2)C(O)C(=O)c2c[nH]c3ccccc23)CC1 (configuration not stated)	-3%	-1%	-3%	-1%	-104*	-99*
CCOCCc1nn2c(=O)cc(COC(=O)c3ccc(NC(=O)c4ccc(F)cc4)cc3)nc2s1	3%	-21%	-5%	25%	.	.
CC(C)Cc1ccc(CN2CCC(n3nccc3NC(=O)C3CCCC3)CC2)cc1	?	37%	5%	-14%	-73*	-103*
N#CC(C#N)=C1C=CC=CN1/C(=C\c1ccco1)C(=O)c1ccc(Cl)cc1	16%	-37%	-3%	39%	8	-86*
Cn1c(N)c(C(=O)CCl)c(=O)n(Cc2ccccc2)c1=O	3%	-4%	3%	-5%	-4	-116*
O=C(Nc1ccc(OC(F)(F)F)cc1)C(NS(=O)(=O)c1cccc2nsnc12)c1ccccc1 (configuration not stated)	-4%	3%	-2%	-14%	.	.
CN1C[C@@H]2C(c3ccc(C(F)(F)F)cc3)C3(c4cccnc4)CC2(C3)[C@H]1c1ccccc1 (some centres not stated)	0%	13%	0%	-1%	-8	-85*
Cc1cccc(Nc2ncccc2C(=O)NCc2cccs2)c1C	-10%	15%	7%	-15%	-1	-73*
Nc1nc(N)c2[nH]cnc2n1	-12%	-22%	i	.	-4	-92*
Cc1ccc(S(=O)(=O)NCC(=O)N(CC(=O)NCC2CCCO2)Cc2ccccc2Cl)cc1 (configuration not stated)	-4%	-21%	i	-3%	-233*	5
Oc1cccc(/C=N/Nc2nn3cnnc3c3ccccc23)c1	-3%	-35%	-3%	-6%	14	-114*
O=C(Cn1c(SCc2cccc(F)c2)nc2cccnc21)Nc1ccc(F)c(Cl)c1	35%	-14%	6%	2%	.	.
SMILES	Pin1 inhibitor	RGS4 inhibitor	Tb PGK inh	KAT2A inh	KCNH2 WT inh	KCNH2 3.1 inh
COC1=CC(=O)C(O)=C(CCCCCCC/C=C/CCCCCCCC2=C(O)C(=O)C=C(OC)C2=O)C1=O	.	?	?	.	0	-4
COc1cccc(Nc2n[nH]c(=S)s2)c1	?	?	-9%	4%	-7	-4
C/C(=N\NC(=O)c1n[nH]c2c1CCC2)c1cccs1	5%	3%	3%	0%	1	-118*
C[C@@H]1CN([C@H](C)CO)C(=O)CCCn2nncc2CO[C@H]1CN(C)C(=O)c1cc(-c2ccccc2)on1	.	.	2%	.	-3	-97*
S=c1[nH]nc(-c2cccnc2)n1/N=C/c1ccc(Br)s1	14%	-36%	-8%	-13%	-19	-99*
O=C1CCN(CCc2ccccc2)CCN1[C@H](CSc1ccccc1)Cc1ccccc1	21%	-25%	i	-5%	-141*	-103*
CCCCCCCCCCCCCCCCOC[C@H](COP(=O)([O-])OCC[N+](C)(C)C)OC(=O)NC	.	?	.	29%	.	.
Cc1cc(C)cc(NC(=O)CSc2nnc(-c3cc4occc4n3C)n2-c2ccccc2C)c1	10%	-14%	-9%	-5%	.	.
COc1ccc(-n2c(C)nc3cc(C(=O)NCCN4CCOCC4)ccc32)cc1	6%	-11%	-6%	-6%[0.501 µM]	-183*	3
Cc1ccc(S(=O)(=O)C(CNC(=O)COc2ccccc2)c2cccs2)cc1 (configuration not stated)	-14%	6%	10µM*	-13%	.	.
O=c1c2cc(F)ccc2sn1-c1ccccc1	1%	-93%	1%	1.1µM*	22	0
COc1ccc(CNC(=O)c2oc3c(c2C)-c2nn(Cc4ccccc4Cl)cc2CC3)cc1	0%	25%	5%	-11%	.	.
CN(C)C1=NC[C@H](Cc2ccccc2)N1CCCC1CCCC1	-1%	2%	5%	1%	-32	-102*
CN(C)S(=O)(=O)c1cccc(-n2sc3ccccc3c2=O)c1	-4%	-124%	-13%	1.6µM*	0	2
NS(=O)(=O)c1ccc(CCNCc2ccccc2OCc2ccc(F)cc2)cc1	1%	-1%	6%	?	-33	-76*
